Measured values: PubChem BioAssay (NCI)
The panel holds about 79,000 compounds, 15% with a hit somewhere; the sample as a whole holds those more often. Unmarked numbers belong to inactive results. Calls of active or inactive are those of the source. No stated cut-off is given here; in the data, active means growth inhibition above about 70%; inactive means the rest.

Assay: NCI Yeast Anticancer Drug Screen. Data for the rad50 strain (AID 155);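 further: 0% = growth of vehicle-only cultures of the same strain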
Conditions: S. cerevisiae rad50 strain growth inhibition; at 50.0 µM; active compounds read high
Method in brief: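 Growth of the mutant yeast was measured after compound exposure and referenced to vehicle-treated cultures.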

| SMILES | growth inhibition [%] |
| --- | --- |
| O=C(Nn1c(=S)[nH][nH]c1=S)c1ccccc1 | 17.1 |
| C=CC(=O)NC1CCCCC1 | -8.9 |
| OCC1CC(c2ccccc2)=NO1 (stereo unspecified) | -19.9 |
| CCOC(=O)c1[nH]c2ccsc2c1C[N+]1(C)CCCCC1 | 38.1 |
| COc1ccccc1C(=O)Nc1c(C)cccc1Cl | -0.45 |
| ICC1OCOC2C(CI)OCOC12 (stereo unspecified) | 5.1 |

Assay: NCI Yeast Anticancer Drug Screen. Data for the mec2-1 strain (AID 157)
Conditions: S. cerevisiae mec2-1 strain, at 50.0 µM, active compounds read high
Method in brief: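 Cells of the genetically defined mec2-1 yeast strain are incubated with test compound. Inhibition of growth is calculated against vehicle-treated controls.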

| SMILES | growth inhibition |
| --- | --- |
| CCCC(N)S(=O)(=O)O (stereo unspecified) | -10.6% |
| COC(=O)c1cc(-c2cccc3ccccc23)[nH]c(=O)c1C#N | 0.35% |
| C1CCC(C(C2CCCCC2)C2CCCCC2)CC1 | -0.65% |
| Cc1cccc(-n2c(-c3ccccc3)cs/c2=N\N=C2/CSC(=O)N2Cc2ccccc2)c1 | -21.9% |
| CC(=O)N1CCC(=O)/C(=C/c2ccccc2)C1 | 0% |
| CCCNC(=O)N(CCN(C)C)S(=O)(=O)c1ccc(Cl)cc1 | -6.75% |
| Cc1cccn2nnnc12 | -12.2% |
| O=c1[nH]c(=O)n(C2OC(COP(=O)(O)OP(=O)(O)O)C(O)C2O)cc1F (stereo unspecified) | -2.7% |
| CCCc1cc2c3c(c(=O)oc2cc1O)CCCC3 | 75.6% (active) |
| COC(=O)c1ccccc1NC(=O)c1cccc(Cl)c1 | 6.85% |
| Cn1c2c(c3ccccc31)CCCC2 | -14.8% |
| O=c1[nH]nc(S(=O)(=O)N2CCCC2)c(=O)[nH]1 | -9% |
| CC(C)(C)c1cc(C(=O)O)ccc1C(=O)O | 12.1% |
| Cn1ncc2c(NCCc3ccccc3)nc(Cl)nc21 | -18.3% |
| CNC(=O)N(C)c1cc(N(C)C)nc(OC)n1 | -34.6% |
| O=C1c2ccccc2C(=O)N1CCc1ccccn1 | -6% |
| O=C1OC(=O)C2CCC12 (stereo unspecified) | -9.5% |
| CC(=O)NC1(C)C(=O)N=C(N)N=C1N (stereo unspecified) | 4.3% |
| CC1OC(OC2C(OC(=O)[C@@H]3CC(C)(C)C[C@@H]4C5=CC[C@@H]6[C@@]7(C)C[C@H](O)[C@H](OC8OC(CO)C(O)C(O)C8O)[C@@](C)(CO)C7[C@H](O)C[C@@]6(C)[C@]5(C)C[C@@H](O)[C@H]43)OCC(O)C2O)C(O)C(O)C1O (stereo partly specified) | -21.6% |
| CC(NC(=O)C(CC(=O)OCc1ccccc1)NC(=O)OCc1ccccc1)c1ccccc1 (stereo unspecified) | -20.5% |

| SMILES | growth inhibition |
| --- | --- |
| C1CCC(N(CCN(C2CCCCC2)C2CCCCC2)C2CCCCC2)CC1 | -32.8% |
| N=C1CCCC1C(=S)SCCC(N)=O (stereo unspecified) | -30.2% |
| COC(=O)C(Cc1cc(OC)c(OC)c(OC)c1)(NC(=O)c1ccccc1)P(=O)(OC)OC (stereo unspecified) | -1.75% |
| CCCCCCCCCCCCCCCC(=O)OCC(COP(=O)(O)OC1CCC2(C)C(=CCC3C2CCC2(C)C(C(C)CCCC(C)C)CCC32)C1)OC(=O)CCCCCCCCCCCCCCC (stereo unspecified) | 4.05% |
| Cn1c(COc2ccc(/C=N\NC(=O)c3ccc(C(=O)N/N=C/c4ccc(OCc5c[n+]6ccccc6n5C)cc4)cc3)cc2)c[n+]2ccccc12 | 3.5% |
| CC1(C)C(=NNC(=S)NN)C(C)(C)C1=NNC(=S)NN | 36% |
| COc1ccc(Nc2ccnc3cc(Cl)ccc23)cc1CCN | 8.85% |
| CCOC(=O)C(C)c1nc2cc(F)c(F)cc2[nH]c1=O (stereo unspecified) | 26.5% |
| Cc1ccc(/C(=C/CN2CC3CCC(CC3)C2)c2ccccc2)cc1 | -4.5% |
| O=C1CCCCc2cccc(O)c21 | -3.85% |
| CC(O)COC(C)COC(C)c1ccccc1 (stereo unspecified) | 0.3% |
| COc1cc(\C=N/N=C/C=C/c2ccccc2)cc(OC)c1OC | 42.3% |
| CN(C)C(=O)C1C2CCC(C3CC32)C1C(=O)N(C)C (stereo unspecified) | 11.8% |
| Cc1n[nH]c2ccccc2c1=O | -17.9% |
| O=C(Nn1c(=S)[nH][nH]c1=S)c1ccccc1 | -4.05% |
| C=CC(=O)NC1CCCCC1 | -10.9% |
| OCC1CC(c2ccccc2)=NO1 (stereo unspecified) | -11.1% |
| CCOC(=O)c1[nH]c2ccsc2c1C[N+]1(C)CCCCC1 | 5.8% |
| COc1ccccc1C(=O)Nc1c(C)cccc1Cl | -25.9% |
| ICC1OCOC2C(CI)OCOC12 (stereo unspecified) | 1.3% |

Assay: NCI Yeast Anticancer Drug Screen. Data for the sgs1 mgt1 strain (AID 161);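 further: 0% = growth of cultures given vehicle only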
Conditions: S. cerevisiae sgs1 mgt1 strain, at 50.0 µM, active compounds read high
Method in brief: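 Mutant yeast exposed to compound; growth scored against vehicle-only wells.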

| SMILES | growth inhibition |
| --- | --- |
| CCCC(N)S(=O)(=O)O (stereo unspecified) | -23.9% |
| COC(=O)c1cc(-c2cccc3ccccc23)[nH]c(=O)c1C#N | 17.6% |
| C1CCC(C(C2CCCCC2)C2CCCCC2)CC1 | -8.6% |
| Cc1cccc(-n2c(-c3ccccc3)cs/c2=N\N=C2/CSC(=O)N2Cc2ccccc2)c1 | 22.8% |
| CC(=O)N1CCC(=O)/C(=C/c2ccccc2)C1 | 32% |
| CCCNC(=O)N(CCN(C)C)S(=O)(=O)c1ccc(Cl)cc1 | -13.6% |
| Cc1cccn2nnnc12 | -9.1% |
| O=c1[nH]c(=O)n(C2OC(COP(=O)(O)OP(=O)(O)O)C(O)C2O)cc1F (stereo unspecified) | -11.4% |
| CCCc1cc2c3c(c(=O)oc2cc1O)CCCC3 | 92.5% (active) |
| COC(=O)c1ccccc1NC(=O)c1cccc(Cl)c1 | 20.6% |
| Cn1c2c(c3ccccc31)CCCC2 | 1.4% |
| O=c1[nH]nc(S(=O)(=O)N2CCCC2)c(=O)[nH]1 | -10.7% |
| CC(C)(C)c1cc(C(=O)O)ccc1C(=O)O | -2.75% |
| Cn1ncc2c(NCCc3ccccc3)nc(Cl)nc21 | 5.15% |
| CNC(=O)N(C)c1cc(N(C)C)nc(OC)n1 | -19.4% |
| O=C1c2ccccc2C(=O)N1CCc1ccccn1 | 3.95% |
| O=C1OC(=O)C2CCC12 (stereo unspecified) | 3.5% |
| CC(=O)NC1(C)C(=O)N=C(N)N=C1N (stereo unspecified) | 11.1% |
| CC1OC(OC2C(OC(=O)[C@@H]3CC(C)(C)C[C@@H]4C5=CC[C@@H]6[C@@]7(C)C[C@H](O)[C@H](OC8OC(CO)C(O)C(O)C8O)[C@@](C)(CO)C7[C@H](O)C[C@@]6(C)[C@]5(C)C[C@@H](O)[C@H]43)OCC(O)C2O)C(O)C(O)C1O (stereo partly specified) | -9.35% |
| CC(NC(=O)C(CC(=O)OCc1ccccc1)NC(=O)OCc1ccccc1)c1ccccc1 (stereo unspecified) | 9.15% |

| SMILES | growth inhibition |
| --- | --- |
| C1CCC(N(CCN(C2CCCCC2)C2CCCCC2)C2CCCCC2)CC1 | -26.7% |
| N=C1CCCC1C(=S)SCCC(N)=O (stereo unspecified) | -51.5% |
| COC(=O)C(Cc1cc(OC)c(OC)c(OC)c1)(NC(=O)c1ccccc1)P(=O)(OC)OC (stereo unspecified) | -38.4% |
| CCCCCCCCCCCCCCCC(=O)OCC(COP(=O)(O)OC1CCC2(C)C(=CCC3C2CCC2(C)C(C(C)CCCC(C)C)CCC32)C1)OC(=O)CCCCCCCCCCCCCCC (stereo unspecified) | 22.2% |
| Cn1c(COc2ccc(/C=N\NC(=O)c3ccc(C(=O)N/N=C/c4ccc(OCc5c[n+]6ccccc6n5C)cc4)cc3)cc2)c[n+]2ccccc12 | -2.85% |
| CC1(C)C(=NNC(=S)NN)C(C)(C)C1=NNC(=S)NN | 42.4% |
| COc1ccc(Nc2ccnc3cc(Cl)ccc23)cc1CCN | 24% |
| CCOC(=O)C(C)c1nc2cc(F)c(F)cc2[nH]c1=O (stereo unspecified) | 9% |
| Cc1ccc(/C(=C/CN2CC3CCC(CC3)C2)c2ccccc2)cc1 | 11.9% |
| O=C1CCCCc2cccc(O)c21 | -1.95% |
| CC(O)COC(C)COC(C)c1ccccc1 (stereo unspecified) | -4% |
| COc1cc(\C=N/N=C/C=C/c2ccccc2)cc(OC)c1OC | 7.95% |
| CN(C)C(=O)C1C2CCC(C3CC32)C1C(=O)N(C)C (stereo unspecified) | 37.2% |
| Cc1n[nH]c2ccccc2c1=O | -21.6% |
| O=C(Nn1c(=S)[nH][nH]c1=S)c1ccccc1 | -2.35% |
| C=CC(=O)NC1CCCCC1 | -19.8% |
| OCC1CC(c2ccccc2)=NO1 (stereo unspecified) | -11.2% |
| CCOC(=O)c1[nH]c2ccsc2c1C[N+]1(C)CCCCC1 | 36.9% |
| COc1ccccc1C(=O)Nc1c(C)cccc1Cl | -0.8% |
| ICC1OCOC2C(CI)OCOC12 (stereo unspecified) | -5.3% |
